# Measurements published in the supplement of paper PMC11732987, “Enantioselective OTUD7B fragment discovery through chemoproteomics screening and high-throughput optimisation” (Communications Chemistry, 2025).
# Values without a mark were called inactive.
# Tests used:
# Test in all cases: log2 ratio of Biotin-Ahx-Ub-VS probe labelling (fragment/DMSO); higher = less target engagement (more negative = stronger competition), active = hit call of the paper (q ≤ 0.05, log2 ratio ≤ -1)
# Conditions in all cases: compound concentration: 200 uM; treatment time: 3 h
# OTUD6B = target: T1, OTUD6B (UniProt Q8N6M0)
# T1 sequence (whole entry): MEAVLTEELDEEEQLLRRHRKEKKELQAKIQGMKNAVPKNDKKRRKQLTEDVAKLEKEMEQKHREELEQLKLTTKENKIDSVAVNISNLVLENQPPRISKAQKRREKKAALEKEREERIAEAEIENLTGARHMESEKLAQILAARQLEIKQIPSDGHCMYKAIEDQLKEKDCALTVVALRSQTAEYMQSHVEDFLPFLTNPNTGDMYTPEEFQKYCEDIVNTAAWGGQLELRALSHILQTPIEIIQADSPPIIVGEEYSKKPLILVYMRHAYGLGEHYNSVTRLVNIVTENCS
# How it was run: (§1)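 HEK293T lysate, 495 µg per sample in Tris/CHAPS/IGEPAL buffer with protease inhibitors, was treated in triplicate with fragment at 200 µM or vehicle for 3 h and then with Biotin-Ahx-Ub-VS at 0.5 µM final for 1 h. Labelled DUBs were NeutrAvidin-enriched, digested with LysC and trypsin, and run by diaPASEF LC-MS/MS. Spectronaut label-free quantities were global-median-normalised, and values are average log2 fragment/vehicle ratios by unpaired t-test on proteins with ≥2 unique peptides.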
# OTUD7B = target: T2, OTUD7B (UniProt Q6GQQ9)
# T2 sequence (whole entry): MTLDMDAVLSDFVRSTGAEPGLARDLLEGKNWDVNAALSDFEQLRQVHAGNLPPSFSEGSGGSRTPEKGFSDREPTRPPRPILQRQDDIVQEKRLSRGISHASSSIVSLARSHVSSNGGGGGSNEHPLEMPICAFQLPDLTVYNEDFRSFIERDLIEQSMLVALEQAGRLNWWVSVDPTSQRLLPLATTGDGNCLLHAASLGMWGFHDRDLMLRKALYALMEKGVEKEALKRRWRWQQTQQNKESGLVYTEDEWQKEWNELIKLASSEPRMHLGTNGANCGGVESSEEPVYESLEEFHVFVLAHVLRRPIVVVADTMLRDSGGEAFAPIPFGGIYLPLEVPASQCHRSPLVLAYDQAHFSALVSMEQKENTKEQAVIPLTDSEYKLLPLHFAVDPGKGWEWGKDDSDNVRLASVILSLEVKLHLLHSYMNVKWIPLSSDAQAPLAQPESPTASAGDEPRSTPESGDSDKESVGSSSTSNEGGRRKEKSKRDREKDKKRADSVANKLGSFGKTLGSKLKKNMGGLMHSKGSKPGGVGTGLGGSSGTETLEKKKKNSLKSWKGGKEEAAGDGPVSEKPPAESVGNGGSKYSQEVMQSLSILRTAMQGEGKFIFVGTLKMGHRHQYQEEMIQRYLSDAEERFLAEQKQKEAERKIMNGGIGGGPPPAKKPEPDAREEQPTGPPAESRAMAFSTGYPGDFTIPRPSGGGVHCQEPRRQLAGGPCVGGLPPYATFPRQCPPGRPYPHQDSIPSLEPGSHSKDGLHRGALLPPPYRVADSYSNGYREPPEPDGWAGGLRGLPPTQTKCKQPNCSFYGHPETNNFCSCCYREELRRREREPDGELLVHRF
# How it was run: as §1
# PRPF8 = PRPF8 (UniProt Q6P2Q9)
# How it was run: as §1
# PSMD7 = target: T3, PSMD7 (UniProt P51665)
# T3 sequence (whole entry): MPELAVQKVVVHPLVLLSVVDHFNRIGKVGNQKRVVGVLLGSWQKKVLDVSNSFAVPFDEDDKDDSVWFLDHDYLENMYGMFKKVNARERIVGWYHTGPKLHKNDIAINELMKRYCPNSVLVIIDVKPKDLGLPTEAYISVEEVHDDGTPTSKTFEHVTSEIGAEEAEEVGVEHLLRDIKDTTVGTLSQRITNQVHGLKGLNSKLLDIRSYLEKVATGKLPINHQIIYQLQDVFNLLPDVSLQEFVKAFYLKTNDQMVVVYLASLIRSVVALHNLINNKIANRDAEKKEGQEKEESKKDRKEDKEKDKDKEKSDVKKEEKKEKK
# How it was run: as §1
# UCHL1 = UCHL1 (UniProt P09936)
# How it was run: as §1
# UCHL3 = target: T4, UCHL3 (UniProt P15374)
# T4 sequence (whole entry): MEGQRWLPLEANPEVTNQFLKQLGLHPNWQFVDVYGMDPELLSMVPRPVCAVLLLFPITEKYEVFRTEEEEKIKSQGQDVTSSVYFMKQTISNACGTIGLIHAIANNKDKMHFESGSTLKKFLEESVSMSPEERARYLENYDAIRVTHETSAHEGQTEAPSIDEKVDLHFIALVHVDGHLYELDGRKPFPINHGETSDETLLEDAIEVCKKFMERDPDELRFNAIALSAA
# How it was run: as §1
# UCHL5 = target: T5, UCHL5 (UniProt Q9Y5K5)
# T5 sequence (whole entry): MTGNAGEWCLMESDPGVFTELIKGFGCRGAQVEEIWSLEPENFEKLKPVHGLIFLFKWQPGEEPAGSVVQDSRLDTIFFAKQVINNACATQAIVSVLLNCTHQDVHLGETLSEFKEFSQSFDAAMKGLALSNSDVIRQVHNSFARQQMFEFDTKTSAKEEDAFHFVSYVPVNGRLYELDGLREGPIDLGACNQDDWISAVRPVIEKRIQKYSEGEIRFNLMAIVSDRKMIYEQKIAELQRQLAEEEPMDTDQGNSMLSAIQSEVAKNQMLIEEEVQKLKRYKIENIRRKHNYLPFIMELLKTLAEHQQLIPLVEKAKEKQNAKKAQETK
# How it was run: as §1
# USP10 = USP10 (UniProt Q14694)
# How it was run: as §1
# USP15 = target: T6, USP15 (UniProt Q9Y4E8)
# T6 sequence (whole entry): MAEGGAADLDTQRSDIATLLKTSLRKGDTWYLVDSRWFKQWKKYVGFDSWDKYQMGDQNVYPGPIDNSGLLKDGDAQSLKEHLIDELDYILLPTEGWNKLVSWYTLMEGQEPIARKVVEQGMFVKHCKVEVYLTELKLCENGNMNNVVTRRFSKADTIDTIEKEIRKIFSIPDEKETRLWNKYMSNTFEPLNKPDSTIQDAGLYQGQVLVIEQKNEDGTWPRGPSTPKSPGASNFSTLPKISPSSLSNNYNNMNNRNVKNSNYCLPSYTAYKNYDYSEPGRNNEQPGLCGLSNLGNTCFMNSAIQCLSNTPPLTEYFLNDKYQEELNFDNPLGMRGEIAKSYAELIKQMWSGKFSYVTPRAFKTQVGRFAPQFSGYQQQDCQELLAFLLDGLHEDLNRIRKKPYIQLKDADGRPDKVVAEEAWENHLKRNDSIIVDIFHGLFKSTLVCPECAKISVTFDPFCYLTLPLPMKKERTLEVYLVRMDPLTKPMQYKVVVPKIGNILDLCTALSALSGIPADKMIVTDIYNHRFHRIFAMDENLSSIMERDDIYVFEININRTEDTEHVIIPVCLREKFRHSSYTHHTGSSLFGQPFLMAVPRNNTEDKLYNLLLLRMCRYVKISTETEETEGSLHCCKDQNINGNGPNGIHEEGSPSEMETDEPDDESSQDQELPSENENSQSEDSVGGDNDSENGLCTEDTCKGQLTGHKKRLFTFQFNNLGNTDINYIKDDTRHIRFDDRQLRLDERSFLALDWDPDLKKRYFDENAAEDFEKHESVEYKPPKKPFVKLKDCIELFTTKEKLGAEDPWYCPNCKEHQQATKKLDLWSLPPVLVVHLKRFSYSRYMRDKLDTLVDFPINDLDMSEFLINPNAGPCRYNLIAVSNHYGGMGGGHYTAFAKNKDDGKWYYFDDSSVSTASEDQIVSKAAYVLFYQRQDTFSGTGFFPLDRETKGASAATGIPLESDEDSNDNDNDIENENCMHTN
# How it was run: as §1
# USP16 = USP16 (UniProt Q9Y5T5)
# How it was run: as §1
# Sequence of UCHL1 (P09936 whole entry, looked up): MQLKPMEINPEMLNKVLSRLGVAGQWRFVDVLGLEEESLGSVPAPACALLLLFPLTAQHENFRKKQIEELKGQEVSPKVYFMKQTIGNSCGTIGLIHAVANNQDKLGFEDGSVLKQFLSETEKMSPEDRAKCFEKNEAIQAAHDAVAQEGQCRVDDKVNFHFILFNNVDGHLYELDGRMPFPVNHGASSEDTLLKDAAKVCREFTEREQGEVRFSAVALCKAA
# Sequence of USP16 (Q9Y5T5 whole entry, looked up): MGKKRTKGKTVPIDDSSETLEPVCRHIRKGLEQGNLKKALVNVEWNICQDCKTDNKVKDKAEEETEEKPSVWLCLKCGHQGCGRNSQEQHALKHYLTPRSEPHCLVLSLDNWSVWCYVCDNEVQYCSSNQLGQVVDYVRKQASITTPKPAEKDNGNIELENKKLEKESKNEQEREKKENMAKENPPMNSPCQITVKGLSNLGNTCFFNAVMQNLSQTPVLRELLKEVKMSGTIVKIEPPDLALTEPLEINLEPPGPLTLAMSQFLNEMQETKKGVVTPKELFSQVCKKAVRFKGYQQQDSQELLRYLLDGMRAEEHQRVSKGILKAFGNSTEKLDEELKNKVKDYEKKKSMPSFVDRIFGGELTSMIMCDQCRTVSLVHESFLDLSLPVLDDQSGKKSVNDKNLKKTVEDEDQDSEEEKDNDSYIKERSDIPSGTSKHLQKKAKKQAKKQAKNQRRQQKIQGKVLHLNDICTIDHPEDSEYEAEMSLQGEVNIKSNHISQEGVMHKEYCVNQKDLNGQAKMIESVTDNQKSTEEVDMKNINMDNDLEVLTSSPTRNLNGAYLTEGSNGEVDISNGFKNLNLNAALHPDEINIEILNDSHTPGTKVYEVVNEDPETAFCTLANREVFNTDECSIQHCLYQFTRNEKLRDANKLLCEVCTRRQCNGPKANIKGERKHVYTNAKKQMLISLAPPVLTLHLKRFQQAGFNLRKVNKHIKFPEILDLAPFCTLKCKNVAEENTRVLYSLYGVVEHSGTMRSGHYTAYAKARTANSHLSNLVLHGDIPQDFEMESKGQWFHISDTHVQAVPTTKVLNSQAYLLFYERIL
# Sequence of USP10 (Q14694 whole entry): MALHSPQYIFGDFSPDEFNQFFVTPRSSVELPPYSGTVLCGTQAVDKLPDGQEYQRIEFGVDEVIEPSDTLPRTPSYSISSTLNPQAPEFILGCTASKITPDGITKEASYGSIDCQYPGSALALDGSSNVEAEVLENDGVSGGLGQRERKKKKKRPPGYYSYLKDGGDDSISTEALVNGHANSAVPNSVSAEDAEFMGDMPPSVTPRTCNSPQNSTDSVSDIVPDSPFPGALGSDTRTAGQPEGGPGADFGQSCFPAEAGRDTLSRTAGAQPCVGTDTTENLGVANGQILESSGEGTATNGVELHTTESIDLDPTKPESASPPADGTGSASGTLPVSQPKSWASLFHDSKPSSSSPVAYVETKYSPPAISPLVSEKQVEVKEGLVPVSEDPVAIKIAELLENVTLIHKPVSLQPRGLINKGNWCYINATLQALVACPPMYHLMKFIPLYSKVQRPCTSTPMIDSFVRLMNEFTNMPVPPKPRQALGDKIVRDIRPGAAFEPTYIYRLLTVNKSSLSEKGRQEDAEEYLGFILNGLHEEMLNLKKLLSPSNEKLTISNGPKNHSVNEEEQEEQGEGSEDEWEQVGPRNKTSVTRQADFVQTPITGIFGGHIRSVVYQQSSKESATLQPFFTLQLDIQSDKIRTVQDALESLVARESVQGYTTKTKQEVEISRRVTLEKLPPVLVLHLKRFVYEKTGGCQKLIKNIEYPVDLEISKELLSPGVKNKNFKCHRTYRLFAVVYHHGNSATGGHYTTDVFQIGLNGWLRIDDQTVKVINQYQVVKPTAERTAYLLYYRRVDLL
structure (smiles),measurement,setting,value
CC(NC(=O)CCl)c1noc(Cc2ccccc2)n1 (stereo not given),log2 ratio of Biotin-Ahx-Ub-VS probe labelling,OTUD6B,-0.409
same,log2 ratio of Biotin-Ahx-Ub-VS probe labelling,OTUD7B,-0.724
same,log2 ratio of Biotin-Ahx-Ub-VS probe labelling,PRPF8,0.0633
same,log2 ratio of Biotin-Ahx-Ub-VS probe labelling,PSMD7,-0.49
same,log2 ratio of Biotin-Ahx-Ub-VS probe labelling,UCHL1,-1.97 (active)
same,log2 ratio of Biotin-Ahx-Ub-VS probe labelling,UCHL3,-0.00714
same,log2 ratio of Biotin-Ahx-Ub-VS probe labelling,UCHL5,-0.344
same,log2 ratio of Biotin-Ahx-Ub-VS probe labelling,USP10,0.046
same,log2 ratio of Biotin-Ahx-Ub-VS probe labelling,USP15,-0.331
same,log2 ratio of Biotin-Ahx-Ub-VS probe labelling,USP16,-0.296
